Results: PubChem BioAssay (Tox21)
Inconclusive results are not listed. Activity calls are given as the source filed them. Unless noted, calls come from the whole dose curve; as a rule, active = well fitted curve in the direction sought with a large enough effect in the repeat runs; inconclusive = weak or mixed curves; inactive = no such curve, though single readings can be large; an effect the other way counts as inactive or inconclusive.

How the values were obtained:
[1] = target: Androgen receptor (Homo sapiens) (UniProt P10275); test: qHTS assay to identify small molecule antagonists of the androgen receptor (AR) signaling pathway (AID 743035; active = well fitted inhibition curve with a large enough effect in the signal ratio in the repeat runs, not every such curve was filed as active; the % refers to the signal ratio)
Method in brief: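 In this cell-based reporter screen, compounds were tested in concentration series against R1881-activated HEK293 cells expressing beta-lactamase under UAS control; after 16 h at 37C, FRET substrate was added and fluorescence read 2 h later.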

[2] = target: Androgen receptor (Homo sapiens) (UniProt P10275); test: qHTS assay to identify small molecule agonists of the androgen receptor (AR) signaling pathway (AID 743036; active = well fitted activation curve with a large enough effect in the signal ratio in the repeat runs, with a control signal flat, not every such curve was filed as active; the % refers to the signal ratio)
Method in brief: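 Activation was read as beta-lactamase FRET signal from LiveBLAzer B/G substrate, added for 2 h at room temperature. Before that, GeneBLAzer AR-UAS-bla GripTite (HEK293) cells had 16 h compound exposure at 37C.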

[3] = target: Androgen receptor (Homo sapiens) (UniProt P10275); test: qHTS assay to identify small molecule agonists of the androgen receptor (AR) signaling pathway using the MDA cell line (AID 743040; note: nearly all actives have a fitted effect of over 20% in size)
Method in brief: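 Luciferase agonist assay: 16 h compound exposure at 37C without CO2 in MDA-kb2 AR-luc cells, whose MMTV promoter responds to both AR and GR. Luminescence measured after 30 min room-temperature incubation with ONE-Glo.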

[4] = qHTS assay to identify small molecule antagonists of the androgen receptor (AR) signaling pathway using the MDA cell line - cell viability counter screen (AID 743041; note: nearly all actives have a fitted effect of over 45% in size)
Method in brief: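 Viability read by CellTiter-Fluor fluorescence in the same wells as the antagonist screen, added after 15.5 h of a 16 h, 37C exposure. Human breast carcinoma MDA-kb2 AR-luc cells, compounds co-dosed with agonist R1881.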

[5] = target: Androgen receptor (Homo sapiens) (UniProt P10275); test: qHTS assay to identify small molecule antagonists of the androgen receptor (AR) signaling pathway using the MDA cell line (AID 743042; note: nearly all actives have a fitted effect of over 55% in size)
Method in brief: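 Antagonist mode: compounds plus R1881 agonist added to MDA-kb2 AR-luc cells, incubated 16 h at 37C. Luciferase reporter luminescence quantified, with multiplexed CellTiter-Fluor readout for cell viability.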

[6] = qHTS assay to identify small molecule antagonists of the thyroid receptor (TR) signaling pathway - cell viability counter screen (AID 743064); note: nearly all actives have a fitted effect of over 50% in size
Method in brief: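 In-well cytotoxicity read by CellTiter-Fluor (30 min, 37 C) following 23.5 h exposure of GH3 cells bearing a TRE-luciferase sensor. Compounds were added alongside 1 nM (final) T3 to drive TR transactivation.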

[7] = qHTS assay to identify small molecule antagonists of the thyroid receptor (TR) signaling pathway (AID 743065); note: series mostly up to about 70 µM; nearly all actives have a fitted effect of over 55% in size
Method in brief: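 Antagonism measured as loss of luciferase signal in GH3 cells stably carrying a TRE-luciferase reporter, co-treated with compound and T3 (1 nM final) for 23.5 h at 37 C. Viability was read in the same well by CellTiter-Fluor.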

[8] = system: thyroid hormone receptor (rat, GH3 cells); test: qHTS assay to identify small molecule agonists of the thyroid receptor (TR) signaling pathway (AID 743066; calls by dose curve)
[9] = target: Estrogen receptor (Homo sapiens) (UniProt P03372); test: qHTS assay to identify small molecule antagonists of the estrogen receptor alpha (ER-alpha) signaling pathway (AID 743069; active = well fitted curve in the direction sought with a large enough effect in the signal ratio in the repeat runs, not every such curve was filed as active; the % refers to the signal ratio)
Method in brief: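 Antagonist mode: compounds in DMSO were co-added with 17beta-estradiol to ER-alpha-bla HEK293 cells (2% charcoal-stripped serum) and left 18 h at 37C. Reporter inhibition was measured as FRET fluorescence after 2 h LiveBLAzer substrate at room temperature.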

[10] = qHTS assay to identify small molecule antagonists of the estrogen receptor alpha (ER-alpha) signaling pathway - cell viability counter screen (AID 743074; calls by dose curve;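 note: HEK293 cells carrying ER-alpha-UAS-bla reporter stimulated with 17beta-estradiol; nearly all actives have a fitted effect of over 45% in size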)
[11] = target: Estrogen receptor (Homo sapiens) (UniProt P03372); test: qHTS assay to identify small molecule agonists of the estrogen receptor alpha (ER-alpha) signaling pathway (AID 743075; calls by dose curve;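 note: HEK293 GripTite cells with ER-alpha and UAS-driven beta-lactamase reporter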)
[12] = target: Estrogen receptor (Homo sapiens) (UniProt P03372); test: qHTS assay to identify small molecule agonists of the estrogen receptor alpha (ER-alpha) signaling pathway using the BG1 cell line (AID 743079); note: nearly all actives have a fitted effect of over 20% in size
[13] = qHTS assay to identify small molecule antagonists of the estrogen receptor alpha (ER-alpha) signaling pathway using the BG1 cell line (AID 743080; calls by dose curve;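 note: BG1 cells stimulated with 17beta-estradiol alongside compound; series mostly up to about 70 µM; nearly all actives have a fitted effect of over 25% in size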)
Method in brief: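 Luminescence from a 4×ERE-luciferase reporter in BG1-Luc-4E2 cells served as read-out. Cells, pre-cultured 5 days in stripped-serum phenol-red-free medium, were exposed to compound with 17beta-estradiol co-stimulation for 21.5 h at 37 C.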

[14] = qHTS assay to identify small molecule antagonists of the estrogen receptor alpha (ER-alpha) signaling pathway using the BG1 cell line - cell viability counter screen (AID 743081);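 note: compound given together with 17beta-estradiol as the ER stimulus; series mostly up to about 70 µM; nearly all actives have a fitted effect of over 45% in size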
Aromatase (Homo sapiens) = Aromatase (Homo sapiens) (UniProt P11511); test: qHTS assay to identify aromatase inhibitors (AID 743083); note: series mostly up to about 70 µM; nearly all actives have a fitted effect of over 55% in size
[15] = qHTS assay to identify aromatase inhibitors - cell viability counter screen (AID 743084);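 note: cells stimulated with testosterone during compound exposure; nearly all actives have a fitted effect of over 55% in size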
[16] = target: Aryl hydrocarbon receptor (Homo sapiens) (UniProt P35869); test: qHTS assay to identify small molecule that activate the aryl hydrocarbon receptor (AhR) signaling pathway (AID 743085);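 note: HG2L7.5c1 human HepG2 liver cells with stably integrated DRE-driven firefly reporter; series mostly up to about 70 µM; nearly all actives have a fitted effect of over 15% in size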
Method in brief: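 Luminescence (ONE-Glo) from a dioxin-responsive-element luciferase reporter in HG2L7.5c1 HepG2 cells after 24 hr compound exposure at 37C; viability measured by CellTiter-Fluor fluorescence beforehand.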

[17] = qHTS assay to identify small molecule that activate the aryl hydrocarbon receptor (AhR) signaling pathway - cell viability counter screen (AID 743086);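 note: HepG2 liver cells carrying the AhR DRE luciferase reporter; series mostly up to about 70 µM; nearly all actives have a fitted effect of over 45% in size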
Method in brief: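 Cytotoxicity counter screen: CellTiter-Fluor signal (30 min, 37 C) in 4000 HepG2 cells/well carrying the DRE-luciferase reporter, following 24 h compound exposure at 37 C.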

[18] = target: Peroxisome proliferator-activated receptor gamma (Homo sapiens) (UniProt P37231); test: qHTS assay to identify small molecule agonists of the peroxisome proliferator-activated receptor gamma (PPARg) signaling pathway (AID 743094; active = well fitted activation curve with a large enough effect in the signal ratio in the repeat runs, not every such curve was filed as active; the % refers to the signal ratio)
Method in brief: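 Cell-based bla reporter, HEK293H background, PPARg-driven UAS. Pre-incubation 5 h, 37C, 5% CO2. Compound 17 h, 37C. Substrate 1 h RT; fluorescence.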

[19] = qHTS assay to identify small molecule antagonists of the estrogen related receptor (ERR) signaling pathway - cell viability counter screen (AID 1224818);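 note: series mostly up to about 46 µM; viability measured after 17.5 h of compound exposure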
Method in brief: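 Cytotoxicity check run alongside the ERR antagonist screen: cells exposed to test compounds 17.5 h at 37 C, viability taken as CellTiter-Fluor fluorescence intensity.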

[20] = qHTS assay to identify small molecule agonists of the estrogen related receptor (ERR) signaling pathway (AID 1224820)
Method in brief: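 An ERR cell line provided by NTP was seeded at 2,000 cells per well and allowed to settle for 6 h before compounds in DMSO were added. After 18 h at 37 C, luciferase activity was measured by One-Glo luminescence.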

[21] = system: estrogen-related receptor alpha (ERRalpha) with PGC-1alpha coactivator, human; test: qHTS assay to identify small molecule antagonists of the estrogen related receptor signaling pathway with the pleiotropic PPARgamma coactivator (PGC) (AID 1224821; calls by dose curve;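 note: series mostly up to about 46 µM; lower luminescence signal means antagonism of PGC/ERR signalling; nearly all actives have a fitted effect of over 50% in size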)
Method in brief: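 A PGC/ERR cell line supplied by NTP is seeded, allowed 6 h at 37 C, and treated with test compounds in DMSO for 18 h. Signal is then measured as luciferase luminescence using One-Glo.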

[22] = qHTS assay to identify small molecule antagonists of the estrogen related receptor signaling pathway with the pleiotropic PPARgamma coactivator (PGC) cell viability counter screen (AID 1224822;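 note: series mostly up to about 46 µM; viability read after 17.5 h compound exposure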)
Method in brief: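 Viable cell signal (CellTiter-Fluor, 30 min, 37 C/5% CO2) was measured in PGC/ERR cells after a 17.5 h compound incubation.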

[23] = qHTS assay to identify small molecule agonists of the estrogen related receptor signaling pathway with the pleiotropic PPARgamma coactivator (PGC) (AID 1224823)
Method in brief: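 Compounds dissolved in DMSO are added by pin tool to PGC/ERR cells that have settled for 6 h, and incubation continues 18 h at 37 C. Reporter output is measured as One-Glo luminescence.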

[24] = qHTS assay to identify small molecule phospholipidosis (PLD) inducers (AID 1259344; active = well fitted curve in the direction sought with a large enough effect; an effect the other way counts as inactive or inconclusive)
Method in brief: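 Phospholipid accumulation was scored by imaging: fixed, Hoechst-counterstained HepG2 cells stained with LipidTOX Red after 24 h compound exposure at 37 C. Read-outs were pit count and pit intensity per well or per cell, with amiodarone and DMSO controls.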

Measured: Potency

Sequence of Androgen receptor (Homo sapiens) (P10275 whole entry, looked up): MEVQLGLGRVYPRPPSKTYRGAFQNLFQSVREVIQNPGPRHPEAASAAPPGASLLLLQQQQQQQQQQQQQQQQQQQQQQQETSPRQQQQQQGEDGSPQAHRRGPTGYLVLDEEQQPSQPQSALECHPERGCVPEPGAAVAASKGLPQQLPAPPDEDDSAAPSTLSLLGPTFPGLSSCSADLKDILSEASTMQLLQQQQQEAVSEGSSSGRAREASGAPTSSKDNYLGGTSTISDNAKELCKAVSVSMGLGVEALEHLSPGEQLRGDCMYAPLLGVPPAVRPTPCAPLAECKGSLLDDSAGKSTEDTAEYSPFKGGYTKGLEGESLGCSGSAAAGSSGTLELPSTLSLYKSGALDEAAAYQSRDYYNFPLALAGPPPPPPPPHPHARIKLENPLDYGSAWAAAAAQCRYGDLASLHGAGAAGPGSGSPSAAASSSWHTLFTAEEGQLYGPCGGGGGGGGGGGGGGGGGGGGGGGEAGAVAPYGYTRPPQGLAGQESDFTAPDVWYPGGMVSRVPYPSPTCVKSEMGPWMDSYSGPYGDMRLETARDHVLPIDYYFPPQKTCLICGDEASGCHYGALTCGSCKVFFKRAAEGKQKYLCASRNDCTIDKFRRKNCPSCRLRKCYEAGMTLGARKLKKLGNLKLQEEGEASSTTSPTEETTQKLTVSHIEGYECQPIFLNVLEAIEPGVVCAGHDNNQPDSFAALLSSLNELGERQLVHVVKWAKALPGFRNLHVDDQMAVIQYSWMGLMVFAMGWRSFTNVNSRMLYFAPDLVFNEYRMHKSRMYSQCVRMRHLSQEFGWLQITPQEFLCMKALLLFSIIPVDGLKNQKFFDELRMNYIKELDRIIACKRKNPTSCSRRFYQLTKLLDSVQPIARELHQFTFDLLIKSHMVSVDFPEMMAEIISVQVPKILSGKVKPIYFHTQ
Sequence of Estrogen receptor (Homo sapiens) (P03372 whole entry, looked up): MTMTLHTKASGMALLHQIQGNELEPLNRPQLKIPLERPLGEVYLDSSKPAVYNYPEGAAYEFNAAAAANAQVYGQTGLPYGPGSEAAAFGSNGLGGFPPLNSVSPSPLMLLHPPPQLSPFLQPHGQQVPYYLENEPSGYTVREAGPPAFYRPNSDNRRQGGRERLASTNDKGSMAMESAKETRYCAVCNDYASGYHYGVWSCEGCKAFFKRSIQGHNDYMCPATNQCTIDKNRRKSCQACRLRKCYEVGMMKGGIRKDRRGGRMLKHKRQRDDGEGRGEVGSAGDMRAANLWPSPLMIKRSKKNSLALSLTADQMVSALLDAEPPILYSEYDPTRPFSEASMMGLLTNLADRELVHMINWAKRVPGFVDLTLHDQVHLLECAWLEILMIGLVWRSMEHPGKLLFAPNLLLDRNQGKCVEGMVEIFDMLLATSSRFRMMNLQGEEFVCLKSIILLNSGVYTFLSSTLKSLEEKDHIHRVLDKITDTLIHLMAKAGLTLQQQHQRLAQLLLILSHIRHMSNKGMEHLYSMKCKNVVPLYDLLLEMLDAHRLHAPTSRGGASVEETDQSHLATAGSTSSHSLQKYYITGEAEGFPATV
Sequence of Peroxisome proliferator-activated receptor gamma (Homo sapiens) (P37231 whole entry, looked up): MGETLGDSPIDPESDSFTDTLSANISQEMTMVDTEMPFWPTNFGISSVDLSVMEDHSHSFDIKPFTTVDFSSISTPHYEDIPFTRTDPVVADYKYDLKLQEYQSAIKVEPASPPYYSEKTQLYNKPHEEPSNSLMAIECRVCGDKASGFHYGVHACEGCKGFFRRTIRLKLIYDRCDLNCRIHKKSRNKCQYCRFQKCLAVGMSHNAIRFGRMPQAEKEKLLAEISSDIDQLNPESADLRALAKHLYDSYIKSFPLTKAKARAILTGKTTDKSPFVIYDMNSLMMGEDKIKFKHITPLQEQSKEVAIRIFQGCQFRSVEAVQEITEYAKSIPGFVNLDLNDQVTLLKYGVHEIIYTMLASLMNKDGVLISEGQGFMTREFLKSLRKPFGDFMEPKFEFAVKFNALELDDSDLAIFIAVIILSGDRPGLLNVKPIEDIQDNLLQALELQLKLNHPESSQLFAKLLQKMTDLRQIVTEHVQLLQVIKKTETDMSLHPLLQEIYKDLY
Sequence of Aryl hydrocarbon receptor (Homo sapiens) (P35869 whole entry, looked up): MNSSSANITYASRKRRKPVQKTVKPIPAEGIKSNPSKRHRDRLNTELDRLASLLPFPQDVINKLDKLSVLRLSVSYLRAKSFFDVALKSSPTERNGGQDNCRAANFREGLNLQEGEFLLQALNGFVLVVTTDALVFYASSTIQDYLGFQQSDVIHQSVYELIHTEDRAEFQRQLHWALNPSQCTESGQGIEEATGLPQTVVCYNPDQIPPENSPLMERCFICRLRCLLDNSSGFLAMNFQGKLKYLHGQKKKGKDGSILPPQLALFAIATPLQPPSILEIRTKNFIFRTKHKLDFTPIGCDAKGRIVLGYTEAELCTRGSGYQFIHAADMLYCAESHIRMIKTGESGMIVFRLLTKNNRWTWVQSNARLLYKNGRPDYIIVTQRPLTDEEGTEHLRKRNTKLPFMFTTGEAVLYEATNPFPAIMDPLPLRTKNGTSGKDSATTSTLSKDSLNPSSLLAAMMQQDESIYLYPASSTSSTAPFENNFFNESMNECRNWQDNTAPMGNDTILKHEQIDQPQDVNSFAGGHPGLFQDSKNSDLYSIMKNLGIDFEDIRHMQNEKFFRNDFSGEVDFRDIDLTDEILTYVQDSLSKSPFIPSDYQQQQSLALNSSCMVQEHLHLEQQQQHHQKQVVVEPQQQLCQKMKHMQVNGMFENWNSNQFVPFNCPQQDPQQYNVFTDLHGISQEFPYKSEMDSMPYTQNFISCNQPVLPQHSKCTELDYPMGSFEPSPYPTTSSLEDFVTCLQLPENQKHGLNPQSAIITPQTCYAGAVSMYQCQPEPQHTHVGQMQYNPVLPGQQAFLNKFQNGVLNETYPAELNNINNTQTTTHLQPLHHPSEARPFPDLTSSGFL
Sequence of Aromatase (Homo sapiens) (P11511 whole entry, looked up): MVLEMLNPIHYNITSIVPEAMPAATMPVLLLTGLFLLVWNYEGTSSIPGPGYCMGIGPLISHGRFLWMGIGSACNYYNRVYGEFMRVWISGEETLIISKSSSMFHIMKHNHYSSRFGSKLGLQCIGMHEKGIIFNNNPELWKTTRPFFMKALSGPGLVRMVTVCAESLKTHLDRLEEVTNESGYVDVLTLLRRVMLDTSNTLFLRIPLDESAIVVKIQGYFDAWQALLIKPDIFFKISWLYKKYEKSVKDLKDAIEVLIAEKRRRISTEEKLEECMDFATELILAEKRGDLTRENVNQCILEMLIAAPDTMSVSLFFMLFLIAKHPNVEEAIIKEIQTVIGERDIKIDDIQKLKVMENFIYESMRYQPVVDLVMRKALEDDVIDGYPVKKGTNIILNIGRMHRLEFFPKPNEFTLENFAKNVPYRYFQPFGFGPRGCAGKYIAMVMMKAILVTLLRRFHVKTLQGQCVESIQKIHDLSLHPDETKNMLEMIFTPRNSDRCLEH

NC(=O)CN1CC(O)CC1=O (stereo not given)
inactive: all assays above
